Inhibition data for one compound are collected here from PubChem BioAssay AID1520 (The Scripps Research Institute Molecular Screening Center, 2009).

The list shows a part of the results. Active and inactive are the calls of the source.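 The calls were made as follows: active = cell growth inhibition above the hit limit set in the earlier mutant JAK2 cell screen (cut at about 27% in these data); inactive = the rest.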

The nature of the test: parental Ba/F3 cell viability inhibition, counter-screen for JAK2V617F inhibitor project, murine pro-B, CellTiter-Glo luminescence (AID 1520).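 Also: plate controls were DMSO-treated cells for no effect and JAK Inhibitor I control wells for full effect.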 The conditions noted are these: at 5.6 µM, stronger effect = higher value. In general terms: A counterscreen serves to expose hits that act by an unwanted route or on another target.

By inhibition is commonly meant the share of the control response that was lost under treatment. As for `CN(C)CC1Oc2ccccc2OC1(O)c1ccccc1` (stereo unspecified), the inhibition was 34.6% (active).
